PTHR1 ag – activates the human parathyroid hormone receptor PTHR1; Potency, µM (series often up to 115 µM), inactives show top-dose activation, usual class: activators; actives 0.075% (n = 410,000); HEK293 GP2 PTHR1 cells, GloSensor cAMP luminescence, 1 h; AID 743266; note: nearly all actives have a fitted effect of over 55% in size
Target sequence (Q03431 whole entry, looked up): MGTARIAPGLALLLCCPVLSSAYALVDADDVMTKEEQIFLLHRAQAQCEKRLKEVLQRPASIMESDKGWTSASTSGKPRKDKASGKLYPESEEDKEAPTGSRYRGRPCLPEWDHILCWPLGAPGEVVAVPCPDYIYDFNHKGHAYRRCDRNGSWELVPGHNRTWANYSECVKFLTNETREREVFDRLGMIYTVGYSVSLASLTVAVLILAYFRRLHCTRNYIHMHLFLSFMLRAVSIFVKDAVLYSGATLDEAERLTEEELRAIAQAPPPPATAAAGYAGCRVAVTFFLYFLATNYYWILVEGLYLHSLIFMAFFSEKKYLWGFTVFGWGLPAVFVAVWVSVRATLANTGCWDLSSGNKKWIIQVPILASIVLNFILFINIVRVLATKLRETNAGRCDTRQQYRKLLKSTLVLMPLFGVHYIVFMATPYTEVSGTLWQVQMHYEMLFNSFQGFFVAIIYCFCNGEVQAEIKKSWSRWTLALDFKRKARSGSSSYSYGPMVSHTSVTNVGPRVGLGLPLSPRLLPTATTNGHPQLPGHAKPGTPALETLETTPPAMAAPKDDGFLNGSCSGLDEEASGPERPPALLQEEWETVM
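HEK-293-derived GP2 cells expressing PTHR1 and a GloSensor cAMP reporter, 3,000/well, plated overnight, given luciferin plus IBMX (each 0.5 mM as added) for 1 h at 37 °C, then compound for 1 h at 37 °C. Luminescence was read after 15 min at room temperature.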
GLP-1R agonist – agonists of human GLP-1 receptor. Potency, µM (doses to about 45.6 µM), without a hit: at the top dose activation, actives largely listed as activators. actives 0.007% (n = 380,000). HEK293 GLP-1R CRE-luciferase, luminescence, 4-6 h; cells express a hypersensitive GLP-1R form. AID 624172; note: % of control where 0% means no effect
GLP1R cytotox – cytotoxic in the GLP-1 receptor inverse agonist counter-screen | AID 624418 | Potency, µM (top dose mostly 38.3 µM), for inactives: top-dose activity change, negative = inhibition, most hits filed as inhibitors | actives 0.13% (n = 410,000) | HEK293 cAMP-luciferase reporter cells, luminescence, 24 h;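 note: loss of luciferase light is scored as toxicity; % is set by controls: 0 for no effect and ±100 for the full control effect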
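MLSMR compounds, 24 hr on cells at 37 deg C/5% CO2; luminescence after luciferase reagent (12 min RT). Inhibition counted as the undesired cytotoxic outcome.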
GLP1R inv ag – inverse agonists of human GLP-1 receptor; P43220; HEK293 GLP-1R CRE-luciferase, luminescence, 24 h; GLP-1R form is constitutively active; Potency, µM (highest dose often 38.3 µM), for inactives: at the highest dose activity change, negative = inhibition, usual class: inhibitors; actives 1.6% (n = 410,000); AID 624417; note: % is set by controls: 0 for no effect and ±100 for the full control effect; nearly all actives have a fitted effect of over 55% in size
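Cells are plated, allowed 12 hours at 37 deg C, then treated with compounds for 24 hr before luciferase detection reagent is added and luminescence is read after 12 min at room temperature. The HEK293 line carries constitutively active GLP-1R with a cAMP-responsive reporter.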
Active calls of the source: *; [ ] = another dose, or the depositor's remark. Most compounds without a hit are left out; they make up all but 1.7% or so of the library. Calls come from the whole dose curve; as a rule, active = well fitted curve in the direction sought with a large enough effect; inconclusive = small, poorly fitted or top-dose-only effect, or another doubt; inactive = no such curve, though single readings can be large; an effect the other way counts as inactive or inconclusive. Potency is the fitted concentration of half-maximal effect.

Results for COc1ccc(CNC(=O)Cn2ccc3cc(S(=O)(=O)N4CCCCC4)ccc32)cc1OC ?
PTHR1 ag: inactive; GLP1R cytotox: -4.4%; GLP1R inv ag: 0.3%

Results for O=C1/C(=C/c2cccc(Br)c2)SC(=S)N1CCC(=O)N(CCO)c1ccccc1 ?
PTHR1 ag: inactive; GLP-1R agonist: -0.5%; GLP1R cytotox: 15.9%; GLP1R inv ag: 11.2µM*

What do the screens show for `COc1cc2c3c(c1)c(N=NC(N)=S)c(O)n3C(C)(C)C=C2C`?
PTHR1 ag: -9.5%; GLP-1R agonist: 29.1%; GLP1R cytotox: 0.891µM*; GLP1R inv ag: inconclusive

What do the screens show for `Cc1ccc(-c2cc(C(F)(F)F)nc(SCC(=O)c3cccc([N+](=O)[O-])c3)n2)cc1`?
PTHR1 ag: -15.4%; GLP-1R agonist: -3.2%; GLP1R cytotox: 62.1%; GLP1R inv ag: 5.62µM*

Results for CC(C)n1c(SCC(=O)c2ccc(F)cc2)nc2c(sc3ccccc32)c1=O ?
PTHR1 ag: -16.2%; GLP1R cytotox: 16.2%; GLP1R inv ag: 3.6%

Results for NC(=S)N/N=C/c1cccc(/C=N/NC(N)=S)c1 ?
PTHR1 ag: inactive; GLP-1R agonist: 10.9%; GLP1R cytotox: -11.4%; GLP1R inv ag: 50.5%

How did Cc1cc(Cl)ccc1OC(C)C(=O)N1CCCN(C(=O)C(C)Oc2ccc(Cl)cc2C)CC1 (stereo not given) do in these assays?
PTHR1 ag: -13.4%; GLP-1R agonist: -24.8%; GLP1R cytotox: inconclusive; GLP1R inv ag: 5.01µM*

How did CN[C@H]1[C@@H](O)[C@@H](NC)[C@@H]2O[C@@]3(O)C(=O)C[C@@H](C)O[C@H]3O[C@H]2[C@H]1O do in these assays?
GLP-1R agonist: 1.4%[19.8 µM]

Results for COc1cc2c(cc1Cl)/C(=C\CCN(C)C)c1ccccc1S2 ?
PTHR1 ag: -12.7%; GLP-1R agonist: -17.2%; GLP1R cytotox: inconclusive; GLP1R inv ag: 10µM*

How did Cc1ccc(C2c3[nH]c4ccccc4c3CCN2C(=O)Nc2ccc(C)c(C)c2)cc1 (stereo not given) do in these assays?
PTHR1 ag: -15.0%; GLP1R cytotox: -7.8%; GLP1R inv ag: 7.94µM*

How did Cc1cc(OCC(=O)NCCCN(C)C)cc(C)c1Br do in these assays?
PTHR1 ag: -11.8%[57.5 µM]; GLP-1R agonist: 0.5%; GLP1R cytotox: 13.6%; GLP1R inv ag: 2.82µM*

What do the screens show for `CC(NC(=O)c1sc2ncccc2c1-n1cccc1)c1ccccc1` (stereo not given)?
PTHR1 ag: -13.1%; GLP1R cytotox: 8.7%; GLP1R inv ag: inconclusive

How did COc1ccc(S(=O)(=O)n2nc(C)c(S(=O)(=O)N3CCC(C)CC3)c2C)cc1OC do in these assays?
PTHR1 ag: -4.7%; GLP-1R agonist: -0.5%; GLP1R cytotox: -0.4%; GLP1R inv ag: 1.6%

Results for CCCCCCCN1C2=NCCCN2c2ccccc21 ?
PTHR1 ag: -5.8%; GLP-1R agonist: 4.8%; GLP1R cytotox: -27.7%; GLP1R inv ag: 10µM*

What do the screens show for `Cc1nc2ccccc2n1CC(O)Cn1c2ccccc2c2ccccc21` (stereo not given)?
PTHR1 ag: 15.8µM*; GLP-1R agonist: 0.0%; GLP1R cytotox: 10.8%; GLP1R inv ag: 9.2%

How did CCc1ccc(OCC(=O)NCCN(C)C)c(Br)c1 do in these assays?
PTHR1 ag: inactive; GLP-1R agonist: 11.2%; GLP1R cytotox: 8.7%; GLP1R inv ag: 10µM*

How did Cc1ccccc1CNC(=O)c1oc2c(c1C)-c1nn(Cc3ccc(Cl)cc3)cc1CC2 do in these assays?
PTHR1 ag: -29.7%; GLP1R cytotox: 0.9%; GLP1R inv ag: 10µM*

What do the screens show for `COc1ccc(OC)c(NC(=O)COCc2cc(-c3ccco3)on2)c1`?
PTHR1 ag: -30.3%; GLP1R cytotox: 9.5%; GLP1R inv ag: 5.3%

Results for CCOc1cc(C)c(Cl)cc1S(=O)(=O)NC1CC(C)(C)NC(C)(C)C1 ?
PTHR1 ag: -15.3%; GLP-1R agonist: -4.2%; GLP1R cytotox: -9.8%; GLP1R inv ag: inconclusive

Results for COc1ccc(NC(=O)C2CCN(c3cc(C)nc(-c4ccccc4)n3)CC2)cc1 ?
PTHR1 ag: -25.5%; GLP-1R agonist: -6.4%; GLP1R cytotox: inconclusive; GLP1R inv ag: inconclusive

Screening results: PubChem BioAssay, National Center for Advancing Translational Sciences (NCATS)
